# 12-LOX inh = Primary qHTS assay for inhibitors of human arachidonate 12S-lipoxygenase (ALOX12): Round 2; Polyunsaturated fatty acid lipoxygenase ALOX12 (Homo sapiens), P18054; purified 12hLO, xylenol orange hydroperoxide absorbance; Potency, µM (series often up to 108 µM), hits mostly inhibitors; 580,000 tested, 1.1% active
#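 Hydroperoxide product was detected by ferrous iron/xylenol orange as the 573 to 405 nm absorbance ratio. Arachidonic acid at 40 uM (final) was turned over for 30 min at room temperature by 150 nM human 12hLO, pH 7.0 Hepes buffer, after 15 min compound preincubation.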
# G9a inh = qHTS Assay for Inhibitors of Histone Lysine Methyltransferase G9a; 350,000 tested, 8.8% active; Histone-lysine N-methyltransferase EHMT2 (Homo sapiens), Q96KQ7; Potency, µM (titrated, usually from 102 µM), hits mostly inhibitors; G9a H3K9 monomethylation, AlphaScreen, 2 h; also: nearly all actives have a fitted effect of over 75% in size
#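 Chemiluminescent proximity detection of H3K9 monomethylation, read after 10 min bead incubation in the dark. Reaction: 20 nM G9a, 500 nM biotin-H3K9 peptide, 20 uM SAM cofactor, 2 h, room temperature, following 15 min enzyme-compound preincubation.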
# PLK1 PBD inh = qHTS for Inhibitors of PLK1-PDB (polo-like kinase 1 - polo-box domain): Primary Screen; Serine/threonine-protein kinase PLK1 (Homo sapiens), P53350; Plk1 PBD binding of FITC phosphopeptide, fluorescence polarization; Potency, µM, most hits filed as inhibitors; 360,000 tested, 2.8% active; also: series mostly up to about 57 µM; nearly all actives have a fitted effect of over 65% in size
# Target sequence (P53350 whole entry, looked up, the tested form may be a part): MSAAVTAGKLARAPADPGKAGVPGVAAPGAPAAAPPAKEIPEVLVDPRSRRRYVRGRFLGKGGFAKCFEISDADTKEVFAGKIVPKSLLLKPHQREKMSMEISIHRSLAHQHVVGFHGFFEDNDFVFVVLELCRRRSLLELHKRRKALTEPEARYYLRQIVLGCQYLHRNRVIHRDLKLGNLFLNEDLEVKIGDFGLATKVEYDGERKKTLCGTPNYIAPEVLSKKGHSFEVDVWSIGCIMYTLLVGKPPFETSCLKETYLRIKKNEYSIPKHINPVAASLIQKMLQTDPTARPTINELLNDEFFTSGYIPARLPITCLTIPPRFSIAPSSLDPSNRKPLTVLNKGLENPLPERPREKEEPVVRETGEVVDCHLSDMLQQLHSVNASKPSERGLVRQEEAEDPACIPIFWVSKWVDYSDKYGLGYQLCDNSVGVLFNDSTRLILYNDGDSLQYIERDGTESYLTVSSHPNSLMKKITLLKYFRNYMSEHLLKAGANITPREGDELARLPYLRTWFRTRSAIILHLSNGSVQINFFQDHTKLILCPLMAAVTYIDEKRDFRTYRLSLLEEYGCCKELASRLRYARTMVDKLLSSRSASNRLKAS
# JMJD2A Tudor inh = qHTS Assay for Inhibitors of JMJD2A-Tudor Domain; AlphaScreen JMJD2A-Tudor / H3K4me3 peptide binding; Potency, µM (titrated, usually from 114 µM), most hits filed as inhibitors; 390,000 tested, 4.4% active; AID 504339, 2011; also: nearly all actives have a fitted effect of over 50% in size
# HP1b chromo inh = HTS for Inhibitors of HP1-beta Chromodomain Interactions with Methylated Histone Tails; AlphaScreen HP1-beta / biotin-H3K9me3 peptide binding; AID 540317, 2011; Potency, µM (highest dose often 114 µM), usual class: inhibitors; 390,000 tested, 0.56% active; also: nearly all actives have a fitted effect of over 70% in size
#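 HP1-beta protein (50 nM final) preincubated 30 min at room temperature with biotinylated H3(1-18)K9me3 peptide (50 nM) in PBS pH 7.4, 0.01% Tween-20, then compound added for 30 min. AlphaScreen streptavidin donor/nickel chelate acceptor beads (10 ug/mL final), 30 min dark, luminescence read.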
# BAZ2B block = qHTS Assay for Inhibitors of BAZ2B. Potency, µM (top dose mostly 114 µM), usual class: inhibitors. AID 504333, 2011. Bromodomain adjacent to zinc finger domain protein 2B (Homo sapiens), Q9UIF8. 360,000 tested, 4.4% active. AlphaScreen BAZ2B-H3K14Ac peptide displacement; also: nearly all actives have a fitted effect of over 60% in size
#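 AlphaScreen displacement: compounds (up to 110uM) incubated 30 min at room temperature with a preformed 50 nM BAZ2B/50 nM biotinylated H3K14Ac peptide complex in PBS pH 7.4 with Tween-20. Donor and acceptor beads at 10 ug/mL final added, 20 min light-protected before reading.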
# A number is an active result; i = inactive; ? = inconclusive; nt = no result shown; ! = a repeat was not active; [ ] = another dose, or the depositor's remark. The list is not random: actives were taken first. Their share in the collection is about 9%. Calls follow the shape of the dose curve; as a rule, active = well fitted curve in the direction sought with a large enough effect; inconclusive = small, poorly fitted or top-dose-only effect, or another doubt; inactive = no such curve, though single readings can be large; an effect the other way counts as inactive or inconclusive.
SMILES,12-LOX inh,G9a inh,PLK1 PBD inh,JMJD2A Tudor inh,HP1b chromo inh,BAZ2B block
CCCC1CCC(c2ccc(C(=O)O)cc2)CC1 (stereo not given),i,nt,nt,nt,nt,nt
CCOc1ccccc1NC(=O)COC(=O)CC(NC(N)=O)c1ccc(Cl)cc1 (stereo not given),i,i,i,i,i,i
CCOC(=O)CC(=O)Nc1nnc(C(C)C)s1,i,i,i,i,i,i
O=S(=O)(c1ccccc1)N1CCN(Cc2c(O)ccc3ccccc23)CC1,7.1µM,nt,?,i,i,nt
C/C=C/Cn1c(SCCCc2ccccc2)nc2c1c(=O)[nH]c(=O)n2C,?,45µM,i,i,i,i
CCOc1ccc(S(=O)(=O)Nc2ccc(C(=O)NCC(c3ccccc3)N(C)C)cc2)cc1 (stereo not given),i,nt,i,i,i,i
O=C(NCCN1CCOCC1)c1cc2ccccc2o1,i,?,i,i,i,i
O=C1N/C(=C\c2ccc(O)cc2)C(O)=C1C=NCc1ccccc1,i,i,i,i,i,?
CC(C)(C)C1CCc2c(sc(NC(=O)c3cc(-c4ccc(F)cc4)on3)c2C#N)C1 (stereo not given),i,?,nt,i,i,i
COc1ccc(Nc2nc(N)c([N+](=O)[O-])c(N3CCOCC3)n2)cc1,i,?,i,?,i,?
CCN(CC)S(=O)(=O)c1ccc(N(C)C)c(N)c1,i,nt,nt,nt,nt,nt
COc1ccccc1OCCNC(=O)C1CCCCC1,i,i,i,i,i,i
O=C(N=Nc1c(O)[nH]c2ccccc12)c1cc(NS(=O)(=O)c2cccs2)cc(NS(=O)(=O)c2cccs2)c1,i,i,i,i,i,i
CN1C2=CC=CC=CC2=[N+](C)C12C([N+](=O)[O-])=CC(=[N+]([O-])[O-])C=C2[N+](=O)[O-] (stereo not given),i,?,i,i,i,i
CCOc1ccc(CCN2C(=O)C(=O)N([C@@H](CC(C)C)CN3CCC[C@H]3CN3C(=O)C(=O)NC[C@@H]3CC(C)C)C[C@@H]2Cc2ccccc2)cc1,i,nt,i,nt,nt,nt
CC(=O)c1cccc(NC(=O)c2ccc3c(c2)c(C)c(C)n3Cc2ccc(Cl)cc2)c1,i,i,nt,?,i,i
Cc1ccc(C(=O)CCS(=O)(=O)c2ccc(Cl)cc2)cc1,i,i,?,i,i,i
CC(Oc1ccc2c(-c3ccccc3)cc(=O)oc2c1)C(=O)NCC(O)c1ccccc1 (stereo not given),i,i[12.7 µM],i,i,i,i
COc1cc(/C=C2/C(=N)N3N=C(C(C)C)SC3=NC2=O)ccc1OS(=O)(=O)c1ccccc1,?,i,38µM,i,i,i
O=C(NCC1CCCO1)c1cc(-c2ccco2)nc2ccccc12 (stereo not given),?,45µM,?,i[11.4 µM],?,50µM
CCOC(=O)c1ccc(N=Nc2c(C)[nH]n(-c3ccccc3)c2=O)cc1,i,4µM,i,?,i,?
CSCC[C@H](NC(=O)[C@@H]1Cc2ccccc2CN1)C(=O)NC(C)c1ccccc1 (stereo not given in full),i,22.4µM,i,?,i,i
Cc1ccc2ccc(C(Nc3ccccc3)c3ccccc3)c(O)c2n1 (stereo not given),i,nt,i,nt,nt,nt
CN1C(=O)C(=O)/C(=C(/O)c2ccc(Br)cc2)C1c1ccccc1F (stereo not given),?,?,34µM,?,i,i
Cc1ccc(NC(=O)CSc2ccc(-c3sc(-c4ccccc4)nc3C)nn2)cc1F,i,i,nt,i,i,i
SMILES,12-LOX inh,G9a inh,PLK1 PBD inh,JMJD2A Tudor inh,HP1b chromo inh,BAZ2B block
COC(=O)/C(=N/Nc1cccc(C)c1)N1CCCc2ccccc21,i,?,i,i,i,?
S=C(Nc1cccnc1)Nc1cccc2cnccc12,i,35µM,?,i,i,nt
COC(=O)C1=C(C)N(c2ccccc2)/C(=C/c2cccs2)C1=O,i,i,i,i,i,i
Cc1cc2nc(N3C(=O)CNC3=S)sc2cc1C,i,i,i,i,i,44.7µM
CC/C(=N/Nc1cccc(Cl)c1)c1cnnc(SC)n1,?,i,i,?,i,i
COc1cc(OC)cc(C(=O)Nc2ncn[nH]2)c1,i,i[2.33 µM],i,i,i,?
CCc1ccc(C(=O)c2cn(CC(=O)Nc3cc(OC)cc(OC)c3)c3ccc(CC)cc3c2=O)cc1,i,i,nt,i,i,i
O=C(c1ccccn1)N1CCC2(CC1)NCCc1c2[nH]c2ccccc12,i,nt,nt,nt,nt,nt
CS(=O)(=O)c1ccc(C(=O)OC2CCOC2=O)cc1[N+](=O)[O-] (stereo not given),i,50.1µM,i,i,i,i
CCCn1nc(S(=O)(=O)N2CCCC2)c(C(=O)OCC)c1C,11µM,nt,nt,nt,nt,nt
COc1ccc(N2CCN(C(=O)c3cnc(SC)nc3C)CC2)cc1,i,i,nt,i,i,i
C=CCc1ccc(OCCCN2CCCC(C)C2)c(OC)c1 (stereo not given),?,7.1µM,i,3.5µM,i,79µM
CCc1ccccc1OCC(=O)Nc1ccc(N2CCCC2)cc1C,nt,3.16µM,i,?,i,?
CCOC(=O)c1c(Nc2ccc(Cl)cc2)sc(/C=C2\C=Nc3ccccc32)c1O,i,i,i,i,i,i
CCOC(=O)c1c(C)c(C(=O)NC2CCCCC2)c(C)n1CC,i,i,i,i,i,i
COC(=O)C1CCN(C(c2cc(OC)c(OC)c(OC)c2)c2sc3nc(C)nn3c2O)CC1 (stereo not given),i,?,i,i,i,i
CCC1CCCCN1C(=S)NC(=O)c1ccc([N+](=O)[O-])cc1 (stereo not given),i,?,i,?,i,71µM
CC(=O)Oc1cccc2c1C(=O)c1c(OC(C)=O)cc(C(=O)O)cc1C2=O,i,3.55µM,?,?,i,?
Cc1cc(N)c2ccccc2[n+]1CCCCCCCCCC[n+]1c(C)cc(N)c2ccccc21,?,50µM!,nt,nt,nt,nt
COc1ccc(CNC(=O)/C=C/c2cc([N+](=O)[O-])ccc2OC(F)F)cc1,i,i[12.7 µM],i,i,i,i
CCOC(=O)c1c(-c2ccc(C)cc2)csc1NC(=O)/C(C#N)=C/c1ccc(O)c(OC)c1,i,i,i,i,i,?
CC(=O)c1ccc(N2CCN(C(=O)C3CCCN(S(=O)(=O)c4c(C)[nH]c(=O)[nH]c4=O)C3)CC2)cc1 (stereo not given),i,i,15µM,i[11.4 µM],i,i
COc1cccc(C(=O)/C(=C/c2ccco2)c2nc3ccccc3o2)c1,40µM,nt,nt,nt,nt,nt
Nc1ncnc2nc(SCCC(=O)O)[nH]c12,i,nt,?,i[11.4 µM],i,i
